Screening data (PubChem)
CYP2C9 act – human CYP2C9 activators, primary screen, biochemical, luminescence; actives 1.4% (n = 96,000); Cytochrome P450 2C9 (Homo sapiens), P11712; activation factor at 5 µM; recombinant CYP2C9, luciferin-H conversion; stronger effect = higher value; factor 1 = untreated enzyme, 0 = blocked;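 active = activation factor of 2 or more for CYP2C9 at a 5 µM dose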
CYP2C9 inh – blockers of cytochrome P450 2C9 activity – biochemical, luminescence, ADME assay, primary screen. CYP2C9 Supersomes, luciferin-H conversion. inhibition, % at 5 µM. actives 20% (n = 96,000). AID 777, 2007;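 active = blocking of liver enzyme CYP2C9 beyond about 50% at 5 µM, limit read from the data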
Pyk2 oligo antag – antagonists of Pyk2 self-association, primary screen, Q293 cells, FERM NanoBiT luminescence, HTS. actives 0.83% (n = 99,000). AID 1347419, 2020. stronger effect = lower value. Protein-tyrosine kinase 2-beta (Homo sapiens), Q14289. z-score (the deposit names both 25 µM and 10 µM);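 active = Z-score of -3 or lower, scaled per plate to the spread of control and sample wells; inactive = z-score above -3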;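 also: negative z-score means lost luminescence so less FERM oligomerization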
Target sequence (Q14289 whole entry, looked up): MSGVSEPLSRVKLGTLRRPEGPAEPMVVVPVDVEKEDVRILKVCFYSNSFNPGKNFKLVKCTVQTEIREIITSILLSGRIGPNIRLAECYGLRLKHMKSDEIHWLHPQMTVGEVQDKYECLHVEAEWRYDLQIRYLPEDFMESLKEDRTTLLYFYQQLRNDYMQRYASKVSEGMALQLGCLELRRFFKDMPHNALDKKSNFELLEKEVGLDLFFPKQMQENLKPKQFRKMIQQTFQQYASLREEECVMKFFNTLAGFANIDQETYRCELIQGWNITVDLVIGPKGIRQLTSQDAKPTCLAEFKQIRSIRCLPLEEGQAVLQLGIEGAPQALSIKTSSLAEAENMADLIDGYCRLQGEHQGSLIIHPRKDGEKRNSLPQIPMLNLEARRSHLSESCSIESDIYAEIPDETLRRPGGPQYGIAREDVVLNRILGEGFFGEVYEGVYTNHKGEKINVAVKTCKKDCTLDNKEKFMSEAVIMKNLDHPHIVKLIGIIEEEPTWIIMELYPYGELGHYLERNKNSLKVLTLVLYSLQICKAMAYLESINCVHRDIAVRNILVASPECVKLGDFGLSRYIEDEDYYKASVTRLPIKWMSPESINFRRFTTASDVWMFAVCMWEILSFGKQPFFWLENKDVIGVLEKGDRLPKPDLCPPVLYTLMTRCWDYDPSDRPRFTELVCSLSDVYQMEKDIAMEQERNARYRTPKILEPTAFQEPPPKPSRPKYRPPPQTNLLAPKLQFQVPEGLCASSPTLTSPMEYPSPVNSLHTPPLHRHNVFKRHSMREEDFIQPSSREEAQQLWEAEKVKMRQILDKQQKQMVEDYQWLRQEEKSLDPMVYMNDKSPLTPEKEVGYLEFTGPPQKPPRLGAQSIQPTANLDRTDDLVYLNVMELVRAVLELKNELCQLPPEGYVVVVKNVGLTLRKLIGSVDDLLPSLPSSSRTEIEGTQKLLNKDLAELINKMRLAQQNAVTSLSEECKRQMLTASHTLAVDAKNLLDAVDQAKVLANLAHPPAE
CYP2C19 activ – human CYP2C19 activators, primary screen, biochemical, luminescence; recombinant CYP2C19, luciferin-H EGE luminescence; stronger effect = higher value; 0 = fully inhibited enzyme, 1 = untreated enzyme; activation factor at 5 µM; 96,000 tested, under 10 active; AID 1025, 2008;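 active = activation factor of at least 2 at 5 µM in the primary screen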
CYP2C19 inh – blockers of cytochrome P450 2C19 activity – biochemical, luminescence, ADME assay, primary screen. P33261. CYP2C19 Supersomes, luciferin-H EGE luminescence, 30 min. inhibition, % at 5 µM. actives 21% (n = 96,000);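 active = CYP2C19 inhibition above a set limit at 5 µM in the primary screen, cut at about 50% in these data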
Of the large screens only hits and unclear results are named; the others gave an inactive call. Rows were chosen to be rich in hits. Some 28% of all compounds tested hit in one or more screens of this group.

CC1CCCCC1NC(=O)Cn1ncc2ccccc21 (stereo unspecified)	none (no result: Pyk2 oligo antag)
CC(C)n1cc(C(=O)c2cc(Br)ccc2O)cc(C#N)c1=O	CYP2C9 inh 88.5, CYP2C19 inh 97.7
CCS(=O)(=O)NCCc1cc2ccc(C)cc2[nH]c1=O	none
O=C(CCc1ccccc1)Nc1ccc(NC(=O)c2ccco2)cc1	CYP2C9 inh 81.5, CYP2C19 inh 71.1
C=CCn1c(SCC(=O)Nc2cc(C)ccc2OC)nnc1-c1ccco1	CYP2C19 inh 98.2
O=C(c1ccc2c(c1)OCO2)N1CCN(c2ccc(F)cc2)CC1	CYP2C19 inh 84
CCOC(=O)C1CCCN(C(=O)c2sc3nc(-c4ccc(OC)cc4)cn3c2C)C1 (stereo unspecified)	none
O=C(CCCn1c(=O)oc2ccccc21)N1CCc2ccccc2C1	CYP2C19 inh 75
O=C(NCCC1=CCCCC1)C1CCCN(S(=O)(=O)c2cccc3cccnc23)C1 (stereo unspecified)	CYP2C9 act 3.9, CYP2C19 inh 73 (no result: Pyk2 oligo antag)
CCCc1cc(-c2n[nH]c(C)c2-c2ccc(C(=O)OCC)o2)c(O)cc1O	CYP2C9 inh 98.9, CYP2C19 inh 97.3
COc1ccc(C2(CNC(C)=O)CCCC2)cc1OC	none
CCOC(=O)C(C(=O)NCc1ccc(F)cc1)c1ncc(C(F)(F)F)cc1Cl (stereo unspecified)	none
COc1ccc(CC(=O)Nc2ccc(S(=O)(=O)NC(C)C)cc2)cc1	CYP2C9 inh 60, CYP2C19 inh 62
COc1cccc(C2C(C(C)=O)=C(O)C(=O)N2Cc2ccco2)c1 (stereo unspecified)	none
O=S(=O)(c1ccc(Oc2ccc(Br)cc2)cc1)N1CCOCC1	CYP2C9 inh 64, CYP2C19 inh 75
O=C(COc1ncnc2scc(-c3ccc(Cl)cc3)c12)NCc1ccco1	none
Cc1cccc(-n2c(CNC(=O)c3ccccc3)nnc2SCC(=O)Nc2nccs2)c1	none (no result: Pyk2 oligo antag)
CCC(C)NC(=O)C1CCC(=O)N(c2ccc3c(c2)OCO3)C1c1ccc(OC)cc1 (stereo unspecified)	none (no result: Pyk2 oligo antag)
CCOCCCNCC(=O)Nc1ccccc1N1CCOCC1	none
Cc1cc(F)c(F)c(C(=O)N2CCN(C)CC2)c1Cl	CYP2C9 act 2.2
Cc1cccc(NC(=S)NNC(=O)CCn2cc(C)cn2)c1	none
COc1cc(Nc2nc3ccccc3n3nnnc23)cc(OC)c1OC	CYP2C9 inh 69 (no result: Pyk2 oligo antag)
O=C(c1ccccc1)c1cnc(Nc2ccccc2Cl)s1	CYP2C19 inh 54
CCc1ccc(C2CC(c3ccc(F)cc3)Nc3nc(N)nn32)cc1 (stereo unspecified)	CYP2C19 inh 51 (no result: Pyk2 oligo antag)
CCCc1cc(C(=O)Cc2ccc(F)cc2)c(O)cc1O	CYP2C9 inh 100.0, CYP2C19 inh 98.4
c1ccc2c(c1)CCN(c1ncnc3nc[nH]c13)C2	none (no result: Pyk2 oligo antag)
O=C(COC(=O)c1ccccc1Nc1ccccc1)NCc1ccco1	none
CCN(CC)CCOc1nnc(-c2ccc(C)cc2)c2ccccc12	none
CCN(CC)S(=O)(=O)c1ccc(OC)c(NC(=O)c2ccc(OC)c([N+](=O)[O-])c2)c1	none (no result: CYP2C9 act, CYP2C9 inh, CYP2C19 activ, CYP2C19 inh)
O=C(CN1C(=O)C2CC=CCC2C1=O)Nc1ccc(S(=O)(=O)NC2=NCCCCC2)cc1 (stereo unspecified)	none
c1ccc(-c2ccccc2-n2cnnn2)cc1	none
O=C(CSc1nc(O)c(Cc2ccccc2)c(=O)n1-c1ccccc1)N1CCOCC1	none
O=C(Cn1nnc2ccccc21)OCC(=O)c1ccc(Cl)c(Cl)c1	Pyk2 oligo antag -3.97 (no result: CYP2C9 act, CYP2C9 inh, CYP2C19 activ, CYP2C19 inh)
CCn1c(N2CCN(S(=O)(=O)c3ccccc3C(F)(F)F)CC2)nc2ccccc21	CYP2C19 inh 69
COc1ccc(-n2c(SCC(=O)Nc3ccc4c(c3)OCO4)nc3ccccc3c2=O)cc1	CYP2C9 inh 91, CYP2C19 inh 92
O=C(c1ccccc1[N+](=O)[O-])N1CCC(Cc2ccccc2)CC1	CYP2C9 inh 60, CYP2C19 inh 66
COc1ccc2c(c1)c(=O)oc1cc(OCC(=O)N3CCC(C)CC3)ccc12	CYP2C19 inh 98.9
CCSC(C)CC1CC(=O)CC(=O)C1 (stereo unspecified)	none
COc1ccc(N2C(=O)CSC2c2ccc3c(c2)OCO3)cc1 (stereo unspecified)	CYP2C19 inh 89.0
Cc1c(S(=O)(=O)N2CCc3ccccc3C2)c(=O)n(C)c(=O)n1C	none (no result: Pyk2 oligo antag)
CC(=NCCc1ccccc1)C1=C(O)CCC1=O	none
NC(=O)C(c1ccc(Cl)cc1)c1ncc(C(F)(F)F)cc1Cl (stereo unspecified)	CYP2C19 inh 73
Cc1sc2ncnc(OCC(=O)N3CCN(S(=O)(=O)c4ccc(Cl)cc4)CC3)c2c1C	CYP2C9 inh 83, CYP2C19 inh 75
O=C(NC1CCCC1)c1cccc(Cn2cc([N+](=O)[O-])cn2)c1	none (no result: CYP2C9 act, CYP2C9 inh, CYP2C19 activ, CYP2C19 inh)
CC(C)(C)C1CCc2c(sc(NC(=O)CSc3ncn[nH]3)c2C#N)C1 (stereo unspecified)	none (no result: CYP2C9 act, CYP2C9 inh, CYP2C19 activ, CYP2C19 inh)
Cn1cnnc1SCC(=O)N1CCC(Cc2ccccc2)CC1	CYP2C19 inh 77
COc1cc(NC(=O)CN2c3ccccc3CC2C)cc(OC)c1OC (stereo unspecified)	CYP2C9 inh 81, CYP2C19 inh 69
CN(C)CCOC(C1CCCCC1)C1CCCCC1	none
Cc1sc2nc(C3CC3)nc(SCC(=O)N3CCc4ccccc4C3)c2c1C	CYP2C9 inh 85, CYP2C19 inh 65
COC(=O)c1cc(Br)c(=O)n(CCN2CCOCC2)c1	none
Cc1ccccc1NC(=O)Cc1nnc(SCc2ccc(Cl)c(Cl)c2)n1C	none
COc1ccc(NS(=O)(=O)c2cccc(C(=O)OCC(=O)Nc3cc(C)on3)c2)cc1	CYP2C9 inh 71.2
C=CCn1c(C)cc(C(=O)CSc2nc3ccccc3[nH]2)c1C	CYP2C9 inh 68, CYP2C19 inh 62
COc1cc(C(=O)Nc2nnc(CC(=O)N3CCOCC3)s2)cc(OC)c1OC	none
O=c1ncn(-c2cccc(F)c2)c2ncccc12	none
CCOc1ccc(S(=O)(=O)N2CCC(C(N)=O)CC2)c2ccccc12	CYP2C9 inh 58.6
CCn1c(SCC(=O)Nc2cc(C)on2)nnc1-c1ccco1	CYP2C19 inh 53.3
